Assay outcomes (PubChem BioAssay)
This is one part of a sample in which hits are shown more often than they occur.
Ba CapD inh: CapD enzyme inhibition. AID 492967. z-score (concentration not given with the values). actives 0.23% (n = 140,000). purified CapD enzyme, fluorescence intensity read-out; hits give low values; in the data active = z-score mostly below about -2.9, no sharp cut-off; inactive = mostly above about -1.9
Active calls of the source: *.

SMILES	Ba CapD inh
CC(=O)N1CCc2cccc(NC(=O)CCC(=O)O)c21	0.38
Cc1cc(/N=C/c2cc(C)n(Cc3ccccc3)c2C)n(CCC#N)n1	-1.6
Cc1cc(=O)oc(C)c1C(=O)NCc1ccccc1	-3.7*
O=C1C(C=Nc2ccc(Cl)cc2)=C(O)CC2c3ccccc3CCN12 (stereo unspecified)	-0.06
Cc1cc(C(=O)OCCC2CCCCN2C2=NS(=O)(=O)c3ccccc32)ccc1[N+](=O)[O-] (stereo unspecified)	0.035
Cc1ccc(C)n1-c1cccc(N)c1	0.07
COc1cc(C=C2C(=O)N(C)C(=O)N(C)C2=O)ccc1Oc1ccc([N+](=O)[O-])cc1C#N	-0.72
Cc1cc(C=C2C(=O)CCCC2=O)c(C)n1-c1ccccc1	-0.49
O=C(O)CC(C(=O)O)N1C(=O)/C(=C/c2ccc(-c3ccc(Br)cc3)o2)SC1=S (stereo unspecified)	-4.5*
CO/N=C/c1ccc(Sc2cccc(C(F)(F)F)c2)c([N+](=O)[O-])c1	-0.36
CCOc1cc(/C=C2/SC(=S)N(CC(=O)O)C2=O)ccc1OCc1ccccc1	-0.77
C=CCN(CC=C)S(=O)(=O)c1ccc(C(=O)Nc2nc3ccc(S(C)(=O)=O)cc3s2)cc1	0.35
CSC(SC)=C(C#N)C(=O)c1ccccc1Cl	-4.7*
CC1=NN(c2ccccc2)C(=O)/C1=C/c1cn(CC(O)CN2CCCCC2)c2ccccc12 (stereo unspecified)	-4.8*
CCC(C)(C)c1ccc(S(=O)(=O)NC2CCCC2OCc2ccccc2)cc1 (stereo unspecified)	0
COc1cc(OC)c(OC)cc1/C=C1/SC(=S)N(CC(=O)O)C1=O	-3.8*
COc1ccc(CN2CCCC(COC(=O)N3CCC(C(=O)c4ccc(F)cc4)CC3)C2)cc1OCc1ccccc1 (stereo unspecified)	0.31
Cc1ccn2c(/C=C(\C#N)c3ccccn3)c(-c3ccc(Cl)cc3)nc2c1	0.27
S=c1[nH]c(=S)c2cnc(N3CCOCC3)nc2[nH]1	0.38
CCCN1C/C(=C/c2ccsc2)C(=O)/C(=C/c2ccsc2)C1	-4.7*
CCC(Cc1ccccc1)NC(=O)c1ccc2c(c1)NC(=O)c1ccccc1S2 (stereo unspecified)	0.4
Cc1ccc(NN)cc1C	0.08
COc1cc2[nH]c(=S)n(C3CC3)c(=O)c2cc1OC	0.08
O=C(NC(c1ccccc1)c1ccccc1)OCCc1ccccc1F	-0.89
Cc1cc(/C=C2/SC(=O)N(C)C2=O)c(C)n1-c1ccccc1	-0.21
SMILES	Ba CapD inh
Cc1cc(/N=C/C=C2\N(C)c3ccccc3C2(C)C)n(CCC#N)n1	-4.4*
CN(CCO)c1cc(N2CCN(C3CCCCC3)CC2)c2nonc2c1[N+](=O)[O-]	-0.78
COC(CN(C)C(=O)c1ccc2c(c1)NC(=O)c1ccccc1S2)OC	-6*
CCN(CC)C(=O)CSC1=C(C#N)C(c2ccccc2F)C(C(=O)Nc2ccccc2)=C(C)N1 (stereo unspecified)	-0.44
O=C1NC(=O)C(=Cc2ccc(OCc3ccc(C(=O)O)cc3)c(Br)c2)C(=O)N1	-0.22
Cn1c(=O)c2c(-c3ccc(Br)cc3)n(CCO)cc2n(C)c1=O	14
C/C(=C\C(=O)c1ccc(C)o1)Nc1ccc(F)c(C)c1	-2.4
Cc1cccc(N(CC(=O)Nc2ccc(S(=O)(=O)N3CCCCC3)cc2)S(=O)(=O)c2ccccc2)c1C	-0.58
O=C(c1ccc(Cl)cc1)N1CCCc2ccccc21	-0.33
COCc1cc(=O)[nH]c(/N=C(\N)Nc2ccccc2)n1	0.45
COc1ccc(C2c3sc(=O)[nH]c3SC3C(=O)N(c4ccccc4)C(=O)C32)cc1 (stereo unspecified)	1
COc1cccc2c1OC13CCCCC1C2/C(=C(\C)O)C(=O)N3 (stereo unspecified)	-0.08
O=C(c1ccccc1F)N1CCN(c2ccc([N+](=O)[O-])cn2)CC1	0.18
Cc1nn(C(=O)c2ccccc2)c(C)c1Oc1ccccc1	0.32
O=C(Nc1cc(C(F)(F)F)cc(C(F)(F)F)c1)c1c(F)cccc1Cl	0.52
O=C1CCCC2=C1C(c1cc([N+](=O)[O-])ccc1O)C1=C(N2)c2ccccc2C1=O (stereo unspecified)	-0.84
CC(=O)c1ccc2c(c1)CCO2	0.43
CSc1nc2nc(N)nc(N)c2s1	-0.64
O=C(CCc1c[nH]c2ccccc12)N1CCC(O)(Cc2ccccc2)CC1	-0.71
O=C(NN1S(=O)(=O)c2ccccc2S1(=O)=O)c1ccc(OCc2ccc(F)cc2)cc1	-0.59
CCCCCN1/C(=C\C=C\c2n(CCCC)c3cc(Cl)c(Cl)cc3[n+]2CCCCC)N(CCCC)c2cc(Cl)c(Cl)cc21	-0.52
CC(=O)NC(=S)Nc1cccc(C#N)c1	-0.22
O=C(O)c1ccc2c(c1)C1C=CCC1C(c1ccc(Br)cc1)N2 (stereo unspecified)	-1.4
CC(=C1C(=O)c2ccccc2C1=O)N1CCN(CCN=CC2=C(O)CC(c3ccc(C)cc3)CC2=O)CC1 (stereo unspecified)	-0.61
CN(C)/C=C/C(=O)c1ccsc1	-6.3*
SMILES	Ba CapD inh
Nc1nc(SCC(=O)N2CCCCCC2)n[nH]1	-0.74
COc1ccc(C2CC(=O)C3=C(C2)NC(C)=C(C(=O)OCCOc2ccccc2)C3c2ccc(O)cc2)cc1 (stereo unspecified)	32
COc1cc(-c2nc3ccccc3c(=O)n2NCc2cccc([N+](=O)[O-])c2O)cc(OC)c1OC	0.38
Cc1ccc(S(=O)(=O)N(CC(O)Cn2c3ccc(Cl)cc3c3cc(Cl)ccc32)c2ccccc2)cc1 (stereo unspecified)	0.085
CNc1sc2c(O)cc(=O)[nH]c2c1C#N	-1.5
N#CC(C#N)=C(N)/C(C#N)=C/c1ccc(-c2cccc(C(=O)O)c2)o1	-4*
O=C(O)C1Nc2ccccc2C2C=CCC12 (stereo unspecified)	-8.8*
S=c1[nH]nc(-c2ccccc2)n1/N=C/C=C/c1ccco1	-2.4
N#CC(C#N)=C(N)/C(C#N)=C/c1c[nH]c2ccccc12	-3*
COC(=O)c1ccc2c(c1)NC(=O)c1ccccc1S2	-0.025
